From PubChem
The list is not random: actives were taken first. Their share in the collection is about 2.1%.
D2 PAM-1: HTS Assay for Positive Allosteric Modulators of the Human D2 Dopamine Receptor: Primary Screen for Potentiators | HEK293 T-REx D2, calcium flux, EC20 dopamine potentiation | potentiation, % at 10 µM | hit rate 0.34% among 340,000 | AID 485347, 2010;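 active means potentiation over 3 SD above the plate norm, cut at about 30% in these data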; further: 0% is about no effect
Target sequence (P14416 whole entry, looked up): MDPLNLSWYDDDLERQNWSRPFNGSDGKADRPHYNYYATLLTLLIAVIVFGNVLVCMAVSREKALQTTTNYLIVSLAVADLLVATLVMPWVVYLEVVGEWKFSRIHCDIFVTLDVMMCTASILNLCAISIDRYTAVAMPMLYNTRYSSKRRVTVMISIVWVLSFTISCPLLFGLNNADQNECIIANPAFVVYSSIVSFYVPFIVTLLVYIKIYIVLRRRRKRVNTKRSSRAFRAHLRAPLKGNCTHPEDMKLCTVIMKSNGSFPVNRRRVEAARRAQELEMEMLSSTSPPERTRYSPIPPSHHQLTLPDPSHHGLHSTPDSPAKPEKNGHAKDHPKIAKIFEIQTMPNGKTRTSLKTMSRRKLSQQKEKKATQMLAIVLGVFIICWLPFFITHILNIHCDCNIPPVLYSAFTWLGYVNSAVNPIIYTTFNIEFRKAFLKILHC
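Tetracycline-induced Hek293 Trex D2 cells, force-coupled to calcium, loaded with no-wash calcium dye. Compound added with 180 s kinetic read for agonism, then EC20 dopamine and a further 180 s read for potentiation.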
D2 ag-1: Beta-Arrestin HTS for Positive Allosteric Modulators of the Human D2 Dopamine Receptor: Agonists; hit rate 0.084% among 360,000; activation, % (no concentration beside the values); D(2) dopamine receptor (Homo sapiens), P14416; DiscoveRx PathHunter D2 beta-arrestin, luminescence, 90 min; 100% = 57 uM dopamine signal; in the data active means activation above about 40%; inconclusive means between about 15% and that limit
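Agonist mode: compounds alone added to overnight-plated D2 PathHunter cells for 90 min at 37 C, with 57 uM final dopamine (EC100) defining full response. Beta-arrestin recruitment detected by chemiluminescent reagent, read after 1 h at ambient temperature.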
LDHA block: qHTS assay for inhibitors of human lactate dehydrogenase | L-lactate dehydrogenase A chain (Homo sapiens), P00338 | purified LDHA, NADH/diaphorase-resazurin fluorescence; hits give low values | activity change, % (values are at about 110 or 230 µM) | hit rate 0.15% among 480,000 | AID 1347041, 2019; in the data active means activity change below about -30%; inconclusive means mostly about -25% to -30%;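 further: plate controls were DMSO wells for no effect and wells without enzyme for full effect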
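Remaining NADH was detected by diaphorase (0.133 mg/mL) converting 37 µM resazurin to fluorescent resorufin, read at 0 and 20 minutes. The preceding 5-minute room-temperature reaction used 2 nM LDHA, 0.2 mM sodium pyruvate and 0.06 mM NADH at pH 7.4.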
D2 ag-2: HTS Assay for Allosteric Agonists of the Human D2 Dopamine Receptor: Primary Screen for Agonists; hit rate 0.53% among 340,000; activation, % at 2 µM; HEK293 T-REx D2 cells, calcium flux agonist mode; AID 485358, 2010; D(2) dopamine receptor (Homo sapiens), P14416;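 active means activation over 3 SD above normal in the single-dose calcium agonist read, cut at about 30% in these data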; further: 0% is about no effect
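HEK293 Trex D2 cells, tetracycline-induced, o/n 30 C 5% CO2; no-wash Ca dye, RT 30–90 min; 10-cycle baseline, 23 nl cpd added, kinetic Ca read 180 s; agonist hits = positive Ca response.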
D2 antag: HTS Assay for Allosteric Antagonists of the Human D2 Dopamine Receptor: Primary Screen for Antagonists; D(2) dopamine receptor (Homo sapiens), P14416; HEK293 TREx D2 cells, calcium flux, dopamine EC80; inhibition, % at 10 µM; hit rate 2% among 340,000; AID 485344, 2010; in the data active means inhibition above about 30%; inactive means below that, where a call was filed; further: 0% is about no effect
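Measurement of antagonist activity uses fluorescent calcium dye in inducible HEK293 T-REx D2 cells: 10 s baseline, compound addition with 180 s read, EC80 dopamine addition with a further 180 s read.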
D2 PAM-2: Beta-Arrestin HTS for Positive Allosteric Modulators of the Human D2 Dopamine Receptor: Potentiators. hit rate 0.23% among 360,000. AID 624464, 2012. D(2) dopamine receptor (Homo sapiens), P14416. potentiation, % (test concentration not listed). DiscoveRx D2 beta-arrestin cells, luminescence, 90 min; 100% = 57 uM dopamine signal; in the data active means potentiation above about 50%; inconclusive means mostly about 30% to 49%
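PathHunter D2 cells, attached overnight at 37 deg C, received compound in DMSO plus dopamine at EC20 (50 nM final) for 90 min at 37 deg C. Beta-arrestin recruitment was read as luminescence after 1 h with detection reagent at ambient temperature.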
D3 arrestin ag: qHTS of D3 Dopamine Receptor Agonist: D3 Dopamine Receptor B-arrestin Agonist Confirmatory Assay; DiscoveRx D3 beta-arrestin cells, luminescence, 90 min; AID 720506, 2013; shares compounds with D2 ag-2; hit rate 4% among 2,300; Potency, µM (highest dose often 76.9 µM), inactives show top-dose activation, hits mostly activators;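 further: potency means the concentration at half of the fitted maximal effect; 100% = dopamine control response; nearly all actives have a fitted effect of over 70% in size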
D2 ag-3: qHTS of D3 Dopamine Receptor Agonist: D2 Dopamine Receptor B-arrestin Agonist Counterscreen | shares compounds with D2 ag-2 | hit rate 5.9% among 2,300 | Potency, µM (highest dose often 76.9 µM), for the others: top-dose activation, hits mostly activators | DiscoveRx PathHunter D2 beta-arrestin, luminescence, 90 min; response scale: percent relative to full dopamine signal; further: potency means the concentration at half of the fitted maximal effect; % of control where 0% means no effect; nearly all actives have a fitted effect of over 70% in size
An asterisk follows results filed as active; ? = inconclusive; / = no result shown; ! = not active in a repeat. Unless noted, the call rests on the fitted dose curve; in most records, active means well fitted activation curve with a large enough effect; inconclusive means small, poorly fitted or top-dose-only effect; inactive means flat fitted curve, though single readings scatter.

SMILES | D2 PAM-1 | D2 ag-1 | LDHA block | D2 ag-2 | D2 antag | D2 PAM-2 | others
CCC(N)Cc1c[nH]c2ccccc12 (stereo unspecified) | -5 | 1 | -3 | 12 | -24 | -4 | D3 arrestin ag=-4%;D2 ag-3=-3%
CCOc1ccccc1N1C(=O)NC(=O)/C(=C/c2ccc3c4c(cccc24)CC3)C1=O | 2 | -4 | -72* | 0 | -22 | -6
Cc1cccc(CCN)c1 | / | / | 7 | / | / | /
Cc1cccc(CN2CCN(c3ccc(Cl)cc3)CC2)c1 | -18 | -6 | -6 | -6 | 34* | -7
N#C/C(N)=C(/N)C#N | 12 | -5 | -13 | 0 | 4 | -13 | D3 arrestin ag=-4%;D2 ag-3=-5%
O=[N+]([O-])c1ccc(N2CCCCCC2)c2nonc12 | -20 | -4 | 0 | 85* | 11 | -8
CCOC(=O)C1CCN(Cc2ccc(Cl)nc2)CC1 | -20 | 4 | -8 | 47* | 47* | -13 | D3 arrestin ag=-3%;D2 ag-3=1%
N#CCC1CN2CCC1C(c1ccccc1)C2 (stereo unspecified) | / | / | 2 | / | / | /
CS(=O)(=O)Nc1ccc(Cc2noc(-c3ccc4[nH]cc(CCN)c4c3)n2)cc1 | -6 | / | / | 9 | 40* | /
COc1cc(CNC2CN3CCC2CC3)ccc1OCc1c(F)cccc1Cl (stereo unspecified) | / | / | 4 | / | / | /
Fc1ccc(C(OCCN2CCCC2)c2ccc(Br)cc2)cc1 (stereo unspecified) | -23 | 0 | 2 | 4 | 47* | -16
CC(CCc1ccccc1)NC(C)C(O)c1ccc(O)cc1 (stereo unspecified) | -25 | -4 | -18 | 71* | 64* | -14 | D3 arrestin ag=11%;D2 ag-3=13%
c1cc(CNCCc2ccc3c(c2)OCO3)ccn1 | 8 | 4 | -5 | -1 | -20 | -32 | D3 arrestin ag=?;D2 ag-3=3%
O=c1[nH]c2ccccc2n1C1CCN(C(c2cccc3ccccc23)c2nnnn2Cc2ccccc2)CC1 (stereo unspecified) | / | ? | -2 | / | / | ?
CC(C(N)=O)N1CC(c2ccccc2)CC1=O (stereo unspecified) | -19 | 1 | -4 | 45* | 0 | -12 | D3 arrestin ag=0%;D2 ag-3=-2%
Clc1ccccc1N1CCN(Cc2ccc3c(c2)OCO3)CC1 | -17 | 6 | -14 | 71* | 60* | 0 | D3 arrestin ag=8%;D2 ag-3=?
N#Cc1cnn2c(C(F)F)cc(-c3ccc(F)cc3)nc12 | / | / | -4 | / | / | /
COc1ccc(N2CCN(CCc3ccncc3)CC2)cc1 | / | -1 | 3 | 3 | -22 | -14
COC(=O)C1=C(c2ccc(OC(F)(F)F)cc2)C[C@@H]2CC[C@H]1N2C(=O)NCC1CC1 | -12 | -2 | -3 | -1 | -4 | -15
CCc1noc(C(C)N2CCN(C(=O)Cc3ccc(C)cc3)CC2)n1 (stereo unspecified) | / | / | 0 | / | / | /
C1NC2CC3CC1CC(C3)C2 | / | / | -2 | / | / | /
CCOC(=O)c1ccccc1C(=O)OCC | / | 2 | -6 | / | / | -8
CNCCc1c[nH]c2ccc(O)cc12 | / | 55* | -3 | / | / | ?
Cc1cc(O)c2c(C)c(CC(=O)N3CCN(C)CC3)c(=O)oc2c1 | / | / | 8 | / | / | /
COCc1ccc(CN2CCCC(C(=O)c3sccc3C)C2)o1 (stereo unspecified) | -25 | -1 | -7 | 1 | 38* | -19
SMILES | D2 PAM-1 | D2 ag-1 | LDHA block | D2 ag-2 | D2 antag | D2 PAM-2 | others
CN(CCc1nnc(N)s1)[N+](=O)[O-] | 2 | -3 | -5 | 3 | 48* | 2
NCCc1c[nH]c2ccc(C(N)=O)cc12 | -8 | -6 | -3 | 3 | 11 | -1
Fc1cccc(F)c1CN1CCN(c2ccc(Cl)cc2)CC1 | 2 | -1 | -5 | 0 | -12 | -14
COc1cc2c(cc1O)[C@@H]1Cc3ccc(OC)c(O)c3CN1CC2 | -12 | 9 | 11 | -1 | 75* | -5
CCOc1ccc(N2C(=O)NC(=O)/C(=C\c3ccccc3[N+](=O)[O-])C2=O)cc1 | -5 | 8 | -53* | 0 | -19 | 0
COC(=O)C12CCC(CC1c1ccccc1)OC2=O (stereo unspecified) | / | / | 1 | / | / | /
COCCNC(=O)NC(=O)CCl | / | / | -5 | / | / | /
CCCCOCCCN1C(C)=CC(=C2C(=O)NC(=S)NC2=O)C=C1C | -10 | -4 | -7 | 0 | 18 | -1 | D3 arrestin ag=-11%;D2 ag-3=-5%
COc1cc2occc2c2oc(=O)ccc12 | -1 | 0 | -2 | -1 | 33* | -23
Nc1ccc(CCN2CCN(c3cccc(C(F)(F)F)c3)CC2)cc1 | / | -4 | -3 | / | / | -29
CCCCn1c(NS(=O)(=O)c2ccccc2)c(C(=O)OCC)c2nc3ccccc3nc21 | 13 | -8 | 6 | 0 | 0 | -20
CNCCc1c[nH]c2ccccc12 | -7 | 5 | -9 | 11 | 16 | -20
COC(=O)C1=C(c2ccc(OCc3ccccc3)cc2)C[C@@H]2CC[C@H]1N2C(=O)NCc1ccc(N(C)C)cc1 | 16 | -3 | -17 | 1 | -4 | -7 | D3 arrestin ag=-1%;D2 ag-3=4%
N#Cc1ccc(NC(=O)CSC2=Nc3ccccc3C3CC=NN23)cc1Cl (stereo unspecified) | / | / | 1 | / | / | /
CCCCN(Cc1ccccc1)C1CCN(CCc2ccccc2)CC1 | -21 | -5 | 0 | -1 | 56* | -11
CC12CC[C@H]3[C@@H](CCC4(O)CC(O[N+](=O)[O-])CCC34CO[N+](=O)[O-])C1(O)CCC2C1=CC(=O)OC1 (stereo partly specified) | / | / | 0 | / | / | /
O=[N+]([O-])/C=C/c1c[nH]c2ccccc12 | / | / | 8 | / | / | /
O=C1NC(=O)N(Cc2cccs2)C(=O)/C1=C/c1ccc(N2CCOCC2)cc1 | 6 | 0 | -46* | 0 | 5 | -7
CN1C[C@H](C(=O)N[C@]2(C)O[C@@]3(O)[C@@H]4CCCN4C(=O)[C@H](Cc4ccccc4)N3C2=O)CC2c3cccc4[nH]cc(c34)C[C@H]21 (stereo partly specified) | -10 | ? | -6 | 81*! | 88*! | -6 | D3 arrestin ag=-2%;D2 ag-3=?
Cc1ccnc(-n2c(C)nc3ccccc3c2=O)c1 | -7 | -3 | -6 | 2 | -10 | -1
